Columns and labels:
Assay in all cases: PBM binding z-score (relative to random genomic background probes); higher = stronger binding; sequences stand for … in GC…GCGATTGACAGCGTAGAATGAAGG
[1] = tested on: FXR:RXRa (NR concentration 270 nM, RXRa partner concentration 90 nM)
In short: (§1)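 Random background probes are the reference for binding z-scores. These scores derive from regression-normalized fluorescence on custom Agilent 4×180K protein-binding microarrays incubated 1 h with ligand-free nuclear receptor dimers. Binding was detected with antibodies against each partner (one per run).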

[2] = tested on: LXRa:RXRa (NR concentration 270 nM, RXRa partner concentration 90 nM)
In short: as §1

[3] = tested on: LXRa homodimer (NR concentration 270 nM)
In short: as §1

[4] = tested on: LXRb:RXRa (NR concentration 270 nM, RXRa partner concentration 90 nM)
In short: as §1

[5] = tested on: LXRb homodimer (NR concentration 270 nM)
In short: as §1

[6] = tested on: PPARa:RXRa (NR concentration 270 nM, RXRa partner concentration 90 nM)
In short: as §1

[7] = tested on: PPARg:RXRa (NR concentration 180 nM, RXRa partner concentration 90 nM)
In short: as §1

[8] = tested on: PPARg:RXRa 270nM:90nM, anti-RXR (NR concentration 270 nM, RXRa partner concentration 90 nM)
In short: as §1

[9] = tested on: PPARg:RXRa 30nM:10nM, anti-RXR (NR concentration 30 nM, RXRa partner concentration 10 nM)
In short: as §1

[10] = tested on: PPARg:RXRa 90nM:30nM, anti-RXR (NR concentration 90 nM, RXRa partner concentration 30 nM)
In short: as §1

[11] = tested on: PPARg:RXRa DBDmut IVT, anti-RXR (DBD mutation: RXRa K156A/R161A, NR concentration 270 nM, RXRa partner concentration 90 nM)
In short: as §1

[12] = tested on: PPARg:RXRa IVT, anti-PPARg (NR concentration 270 nM, RXRa partner concentration 90 nM)
In short: as §1

[13] = tested on: PPARg DBDmut IVT, anti-PPARg (DBD mutation: PPARg1 K132A/R137A, NR concentration 270 nM)
In short: as §1

[14] = tested on: PPARg homodimer (NR concentration 180 nM)
In short: as §1

[15] = tested on: PXR:RXRa (NR concentration 270 nM, RXRa partner concentration 90 nM)
In short: as §1

[16] = tested on: PXR homodimer (NR concentration 270 nM)
In short: as §1

[17] = tested on: RARa:RXR (NR concentration 270 nM, RXRa partner concentration 90 nM)
In short: as §1

[18] = tested on: RARa homodimer (NR concentration 270 nM)
In short: as §1

[19] = tested on: RARb:RXRa (NR concentration 270 nM, RXRa partner concentration 90 nM)
In short: as §1

Sequence	PBM binding z-score [1]	PBM binding z-score [2]	PBM binding z-score [3]	PBM binding z-score [4]	PBM binding z-score [5]	PBM binding z-score [6]	PBM binding z-score [7]	PBM binding z-score [8]	PBM binding z-score [9]	PBM binding z-score [10]	PBM binding z-score [11]	PBM binding z-score [12]	PBM binding z-score [13]	PBM binding z-score [14]	PBM binding z-score [15]	PBM binding z-score [16]	PBM binding z-score [17]	PBM binding z-score [18]	PBM binding z-score [19]
ATATGTAGGTTATGGTCATTCAGAAAGTAGGGAA	1.06	1.36	0.432	1.37	0.916	3.29	4.98	4.06	2.18	3.32	6.83	6.63	2	1.64	0.998	0.449	1.17	1.24	1.4
ATATGTAGGTTTGGGTCATTCAGAAAGTAGGGAA	1.74	1.71	0.946	2.49	1.68	3.1	2.34	2.64	1.4	2.29	2.79	3.08	1.3	2.99	2.17	1.25	2.47	2.33	2.07
CGAACTAAGTCACCAGGACAGTGAAGAGGTTGGA	-0.00843	-0.109	-0.233	-0.378	-0.234	0.219	0.494	0.0365	0.0312	-0.255	2.13	1.61	-0.0362	0.131	-0.257	0.203	0.00404	-0.12	0.526
ATATGTAGGTTAGGGTCATGCAGAAAGTAGGGAA	4.77	4.14	0.926	4.29	1.21	5.74	7.7	6.66	4.91	6.3	6.6	6.52	2.44	2.6	4.26	1.01	5.05	1.83	3.66
ATATGTAGGTTAGGGCCATTCAGAAAGTAGGGAA	0.671	0.708	0.2	0.722	0.503	2.71	3.6	3.2	1.06	2.58	6.52	5.91	1.97	1.54	0.501	0.512	0.535	0.865	1.35
CGTACTAGGTCAAAGGACAGTGAAAGGCGACGTA	3.86	2.77	0.17	1.89	-0.0877	4.83	9.74	7.95	8.11	9.06	7.43	8	1.47	2.5	1.14	0.0831	2.27	0.22	3.85
CGAACTAGGTCACCGGGACAGTGAAGAGGTTGGA	4.89	2.78	-0.0882	1.89	-0.502	5.58	9.04	7.34	5.02	7.12	7.85	9.13	0.892	2.28	1.79	-0.271	3.2	0.436	4.33
CGAACTAGGTCAAAGGACAGTGAAAGGCGACGTA	4.11	2.54	0.0195	1.9	-0.588	5.72	10.1	8.6	8.13	9.66	7.94	8.4	3.54	2.15	1.21	-0.123	2.12	-0.0827	3.99
CGAACTAGGTCACCAGGACAGTTAAGAGGTTGGA	3.97	2.32	0.241	1.84	-0.421	5.2	8.53	6.67	4.77	6.38	8.1	8.64	5.1	2.14	1.49	0.424	2.73	0.481	4.2
CGAACTACGTCACCAGGACAGTGAAGAGGTTGGA	-0.0876	-0.2	-0.121	-0.435	-0.676	-0.258	0.527	-0.464	0.0797	-0.46	0.112	0.232	-0.216	0.245	-0.245	-0.301	0.0876	-0.285	-0.125
CGAACTAGGTCAAAGCACAGTGAAAGGCGACGTA	3.1	2.6	-0.247	1.56	-0.247	5.18	8.01	6.88	5.18	7.17	7.81	8.43	5.29	3.43	1.01	-0.325	1.71	0.149	3.8
ATATGTAGGTTAGGGGCATTCAGAAAGTAGGGAA	1.64	1.47	0.824	3.01	2.52	3.8	5.77	5.21	2.78	4.77	6.62	6.65	1.93	2.07	1.43	1.48	1.52	1.74	1.86
CGAACTAGGTCAAAAGACAGTGAAAGGCGACGTA	3.09	2.03	-0.16	1.47	-0.191	4.46	8.06	7.08	5.52	7.26	7.84	7.79	0.23	0.576	0.624	-0.275	1.45	-0.196	3.17
CGAACTAGGTCAAATGACAGTGAAAGGCGACGTA	4.96	3.06	0.264	2.29	0.271	5.2	8.2	6.78	5.35	7.38	7.89	8.48	2.82	2.37	1.34	0.00572	2.23	0.892	4.02
ATATGTAGATTAGGGTCATTCAGAAAGTAGGGAA	4.07	3.39	0.828	4.21	1.27	4.91	3.51	3.48	1.4	2.69	1.94	2.96	1.38	2.2	3.84	1.24	4.48	1.28	2.92

Source: the supplement of paper PMC6555819
